In the antibiotic and cytotoxicity screens of Wong et al. (2023):
About 1,500 (3.8%) of roughly 39,000 compounds were called active. The entries come from a sample that favours actives as a whole.

Each compound was assayed on HSkMC (human skeletal muscle cells) (assay: cytotoxicity call (relative viability < 0.9)). Settings: 10 µM.
In the case of Cc1noc(C)c1NC(=O)N[C@H]1CC[C@@H](CC(=O)N2CCN(C)CC2)O[C@@H]1CO, the cytotoxicity call is reported as “inactive”. For C[C@@H]1CCCCO[C@H](CN(C)S(C)(=O)=O)[C@@H](C)CN([C@@H](C)CO)C(=O)c2cc(NS(=O)(=O)c3ccc(F)cc3)ccc2O1, the cytotoxicity call was “inactive”. For CCCn1c(=O)[nH]c(=O)c2[nH]cnc21, the cytotoxicity call was “inactive”. CCOc1nc2ccccc2c(=O)n1CCO was tested, and the cytotoxicity call was “inactive”. With COc1ccc(NC(=O)Nc2ccc3c(c2)C(=O)N([C@H](C)CO)C[C@@H](C)[C@@H](CN(C)Cc2ccc(Cl)c(Cl)c2)O3)cc1 the cytotoxicity call was “inactive”. In the case of C[C@@H]1CN([C@H](C)CO)C(=O)Cc2cc(NC(=O)Nc3ccc(C(F)(F)F)cc3)ccc2O[C@@H]1CN(C)Cc1ccc(Cl)c(Cl)c1, the cytotoxicity call is reported as “active”. In the case of Cc1ccc(S(=O)(=O)N(C)C[C@@H]2Oc3ccc(NS(=O)(=O)c4cccs4)cc3C(=O)N([C@@H](C)CO)C[C@@H]2C)cc1, the cytotoxicity call is reported as “inactive”. O=C(C[C@@H]1C[C@H]2c3cc(NC(=O)C4CCOCC4)ccc3O[C@H]2[C@H](CO)O1)NCc1ccc2c(c1)OCO2 was tested, and the cytotoxicity call was “inactive”. With CO[C@@H]1CN(C)C(=O)c2ccc(NC(=O)C3CC3)cc2OC[C@H](C)N(C(=O)CN2CCOCC2)C[C@@H]1C the cytotoxicity call was “inactive”. In the case of COc1ccc(S(=O)(=O)Nc2ccc3c(c2)C(=O)N([C@H](C)CO)C[C@H](C)[C@H](CN(C)S(C)(=O)=O)OCCCC[C@@H](C)O3)cc1, the cytotoxicity call is reported as “inactive”. COc1ccc(CN(C)C[C@H]2Oc3c(NS(=O)(=O)c4cn(C)cn4)cccc3C(=O)N([C@H](C)CO)C[C@H]2C)cc1 was tested, and the cytotoxicity call was “inactive”. For C[C@H](CO)N1C[C@H](C)[C@@H](CN(C)C(=O)Nc2cccc3ccccc23)Oc2c(NC(=O)C3CCCCC3)cccc2C1=O, the cytotoxicity call was “inactive”. For COc1ccc(C#Cc2cccc(-c3nc(C(=O)N[C@@H]4CCN(Cc5ccccc5)C4)cc4c3[C@H](CCO)N(S(=O)C(C)(C)C)C4)c2)cc1OC (stereo partly specified), the cytotoxicity call was “inactive”. With C[C@@H]1CN([C@H](C)CO)C(=O)c2c(c3ccccc3n2C)-c2ccccc2CO[C@@H]1CN(C)S(=O)(=O)c1ccc(C(F)(F)F)cc1 the cytotoxicity call was “inactive”. For C[C@H]1CN([C@@H](C)CO)C(=O)Cc2cc(NC(=O)Nc3ccc(C(F)(F)F)cc3)ccc2O[C@H]1CN(C)C(=O)Nc1ccc(F)cc1, the cytotoxicity call was “inactive”. COc1ccccc1C#Cc1ccc2c(c1)O[C@H](CN(C)Cc1cccnc1)[C@@H](C)CN([C@@H](C)CO)S2(=O)=O was tested, and the cytotoxicity call was “active”. With Cc1ccc(S(=O)(=O)N(C)C[C@@H]2Oc3cc(C#Cc4ccncc4)ccc3S(=O)(=O)N([C@@H](C)CO)C[C@@H]2C)cc1 the cytotoxicity call was “inactive”. In the case of C[C@@H]1CN([C@H](C)CO)C(=O)c2cccc(NC(=O)C3CCCCC3)c2O[C@H]1CN(C)Cc1ccc(Oc2ccccc2)cc1, the cytotoxicity call is reported as “inactive”. In the case of CC(C)NC(=O)N(C)C[C@H]1Oc2c(NS(=O)(=O)c3ccccc3)cccc2C(=O)N([C@@H](C)CO)C[C@@H]1C, the cytotoxicity call is reported as “inactive”. In the case of CCCC(=O)Nc1ccc2c(c1)C(=O)N(C)C[C@@H](OC)[C@@H](C)CN(Cc1ccc(-c3ccccn3)cc1)[C@@H](C)CO2, the cytotoxicity call is reported as “inactive”. With CNC(=O)c1ccc(Nc2ncc(C(F)(F)F)c(NCc3nccnc3N(C)S(C)(=O)=O)n2)cc1 the cytotoxicity call was “active”. C[C@@H]1CCCCO[C@H](CN(C)C(=O)Nc2ccc(F)cc2)[C@H](C)CN([C@@H](C)CO)C(=O)c2cc(NS(=O)(=O)c3ccccc3)ccc2O1 was tested, and the cytotoxicity call was “inactive”. For Cc1noc(C)c1NC(=O)Nc1ccc2c(c1)C(=O)N([C@@H](C)CO)C[C@H](C)[C@@H](CN(C)Cc1ccc3c(c1)OCO3)OCCCC[C@@H](C)O2, the cytotoxicity call was “inactive”. With C[C@@H]1CN([C@H](C)CO)C(=O)c2cc(NC(=O)c3ccncc3)ccc2O[C@@H](C)CCCCO[C@H]1CN(C)C(=O)Nc1cccc2ccccc12 the cytotoxicity call was “active”. For COc1ccc(S(=O)(=O)N(C)C[C@@H]2Oc3ccc(NC(=O)Cn4cnnn4)cc3C(=O)N([C@@H](C)CO)C[C@H]2C)cc1, the cytotoxicity call was “inactive”. For C[C@@H]1CN([C@H](C)CO)C(=O)c2cccc(NS(=O)(=O)c3ccc(F)cc3)c2O[C@@H]1CN(C)S(=O)(=O)c1ccc(F)cc1, the cytotoxicity call was “inactive”. With C[C@H]1CCCCO[C@@H](CN(C)Cc2ccncc2)[C@@H](C)CN([C@@H](C)CO)C(=O)c2cc(NC(=O)C3CCCCC3)ccc2O1 the cytotoxicity call was “inactive”. In the case of C[C@@H]1CN([C@H](C)CO)C(=O)c2cc(NC(=O)Nc3ccc(C(F)(F)F)cc3)ccc2O[C@@H]1CN(C)C(=O)Nc1ccccc1, the cytotoxicity call is reported as “inactive”. In the case of C[C@H]1CCCCO[C@H](CN(C)Cc2ccc(Cl)c(Cl)c2)[C@@H](C)CN([C@@H](C)CO)C(=O)c2cc(NC(=O)NC3CCCCC3)ccc2O1, the cytotoxicity call is reported as “active”. With COc1cc2c(NC3CCN(C(C)C)CC3)nc(N3CCC(F)(F)CC3)nc2cc1OCCCN1CCCC1 the cytotoxicity call was “active”. For O=c1c(O)cc(C2Oc3cc(O)cc(O)c3CC2O)cc2c(C3Oc4cc(O)cc(O)c4CC3O)cc(O)c(O)c12 (stereo unspecified), the cytotoxicity call was “inactive”. In the case of COC(=O)COc1nsnc1N1CCOCC1, the cytotoxicity call is reported as “inactive”. For C[C@H]1CN([C@@H](C)CO)C(=O)c2cc(NC(=O)Nc3ccc4c(c3)OCO4)ccc2O[C@H]1CN(C)Cc1ccc(C(F)(F)F)cc1, the cytotoxicity call was “inactive”. In the case of O=C1CN(S(=O)(=O)Cc2ccccc2)C[C@H]2[C@@H](c3ccc(C#Cc4ccc(F)cc4)cc3)[C@H](CO)N12, the cytotoxicity call is reported as “inactive”. For CC1(C)CCC(c2ccc(Cl)cc2)=C(CN2CCN(c3ccc(C(=O)NS(=O)(=O)c4ccc(N[C@H](CCN5CCOCC5)CSc5ccccc5)c(S(=O)(=O)C(F)(F)F)c4)cc3)CC2)C1, the cytotoxicity call was “active”. With C[C@H](CO)N1C[C@H](C)[C@@H](CN(C)Cc2ccc(Cl)c(Cl)c2)Oc2ccc(NC(=O)NC3CCCCC3)cc2C1=O the cytotoxicity call was “inactive”.
